# Screening results: PubChem, several laboratories
# CYP2C9 activ = activators of human CYP2C9 | P11712 | recombinant CYP2C9, luciferin-H conversion, luminescence; hits give high values; factor 1 = untreated enzyme, 0 = blocked | activation factor at 5 µM | 96,000 compounds, 1.4% hits | AID 1024;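 active = activation factor of 2 or more for CYP2C9 at a 5 µM dose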;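 also: 0 = sulfaphenazole-blocked wells and 1 = vehicle-only wells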
# Cav3 T inh = human Cav3.2 channel inhibition, primary screen. Cav3.2-expressing cells, Fluo-4 calcium fluorescence FDSS; hits give low values. B-score at 10 µM. 100,000 compounds, 4% hits;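 active = single-dose well whose peak fluorescence ratio is a statistical outlier from its plate by either plate-standardised score or position-corrected B-score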
# CYP2C19 activ = cytochrome P450 2C19 (human) activation; P33261; recombinant CYP2C19, luciferin-H EGE luminescence; hits give high values; 0 = fully inhibited enzyme, 1 = untreated enzyme; activation factor at 5 µM; 96,000 tested, under 10 active;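 active = activation factor of at least 2 at 5 µM in the primary screen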;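 also: 0 = wells with 2.5 mM tranylcypromine and 1 = vehicle-only wells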
# Target sequence (P33261 whole entry, looked up): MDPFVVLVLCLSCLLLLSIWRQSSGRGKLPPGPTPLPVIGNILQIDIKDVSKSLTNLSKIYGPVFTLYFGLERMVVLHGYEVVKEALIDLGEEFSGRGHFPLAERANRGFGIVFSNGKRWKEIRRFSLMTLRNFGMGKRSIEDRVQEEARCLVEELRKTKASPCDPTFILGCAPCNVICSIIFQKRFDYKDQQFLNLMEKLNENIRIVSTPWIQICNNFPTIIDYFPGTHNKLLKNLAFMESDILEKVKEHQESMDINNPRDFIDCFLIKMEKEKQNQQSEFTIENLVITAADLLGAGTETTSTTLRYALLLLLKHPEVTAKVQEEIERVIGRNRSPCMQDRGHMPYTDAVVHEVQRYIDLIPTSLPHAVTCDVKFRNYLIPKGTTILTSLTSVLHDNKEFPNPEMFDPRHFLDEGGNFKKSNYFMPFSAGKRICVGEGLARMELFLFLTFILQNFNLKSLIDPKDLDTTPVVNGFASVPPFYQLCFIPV
# CYP2C9 inhib = human CYP2C9 inhibition; P11712; CYP2C9 Supersomes, luciferin-H conversion, luminescence; inhibition, % at 5 µM; 96,000 compounds, 20% hits;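 active = blocking of liver enzyme CYP2C9 beyond about 50% at 5 µM, limit read from the data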
# CYP2C19 inhib = blocks human cytochrome P450 2C19. inhibition, % at 5 µM. 96,000 compounds, 21% hits. CYP2C19 Supersomes, luciferin-H EGE luminescence, 30 min. P33261;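 active = CYP2C19 inhibition above a set limit at 5 µM in the primary screen, cut at about 50% in these data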;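 also: plate controls were negative control wells for no effect and 2.5 mM tranylcypromine positive control for full effect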
# An asterisk follows results filed as active; . = no result given. Sampled rows, rich in hits. Any-hit rate of the full collection: about 27%.
SMILES,CYP2C9 activ,Cav3 T inh,CYP2C19 activ,CYP2C9 inhib,CYP2C19 inhib
Cc1ccc2c(c1)NC(=O)C(N1CCOCC1)(C(F)(F)F)O2 (centres undefined),0.7,0.021,0.4,34.1,55.2*
O=C(CCN1C(=O)C2C3C=CC(C3)C2C1=O)NC1CCCc2ccccc21 (centres undefined),1.3,0.0186,0.8,-32.0,21.0
CCCCS(=O)(=O)Nc1ccc(Cc2ccncc2)cc1,0,0.196,0,100.0*,100.0*
COCCn1c(SCC(=O)Nc2nc3ccccc3s2)nnc1-c1ccoc1C,.,-0.717,.,.,.
COc1ccc(NC(=O)CN(C)S(=O)(=O)c2ccc(Cl)cc2)cc1Cl,0.9,-0.08,0.9,6.0,6.0
COc1ccc(COc2cc(-c3cccc(OC)c3)nc3ccc(NC(=O)c4cccnc4)cc23)cc1,.,-0.184,.,.,.
COc1ccc(NS(=O)(=O)c2ccc(N)c(C(=O)O)c2)cc1,1.1,1.1,0.9,-5.3,6.7
COC(=O)c1ccc(Oc2cc(C)nc(SC)n2)cc1,0.3,.,0.1,72.1*,86.2*
Cc1sc2ncnc(NCC3(N4CCOCC4)CCCCC3)c2c1C,0.4,0.411,0.7,60.2*,30.3
COc1cc(C(O)P(=O)(OC2CCCCC2)c2ccc(N(C)C)cc2)cc(OC)c1OC (centres undefined),0.7,.,0.2,26.6,83.8*
Cc1cc(C)nc(N2CCCC(C(=O)NCCC3=CCCCC3)C2)n1 (centres undefined),1.6,0.632,0.3,-60.0,73.3*
COc1cc(C2Nc3ccc4ncccc4c3C3=C2C(=O)CCC3)ccc1O (centres undefined),0.3,1.06,0.1,65.6*,91.2*
COc1cc(-c2nn3c(-c4cccnc4)nnc3s2)cc(OC)c1OC,0.6,0.861,0.3,40.4,65.6*
CC(C)c1ccccc1NC(=O)c1cccc(NC(=O)c2ccccc2)c1,0.3,-4.83,0.8,69.3*,22.4
CCCCOc1ccc(Cl)cc1CSc1nnc(CC)n1N,0.4,-0.245,0.5,63.8*,53.5*
CCN(CC)CCCNC(=O)c1cc(-c2ccc(O)cc2)on1,2.3*,-0.0207,1,-128.6,0.0
Cc1[nH]c2c(Br)cccc2c1[C@H]1[C@@H](CC#N)C1(C)C,0.4,-1.08,0.6,55.2*,45.0
CCc1nnc(NC(=O)C2Cc3ccccc3CN2S(=O)(=O)c2ccc(C)cc2)s1 (centres undefined),0.4,-2.92,0,63.8*,98.8*
Cc1ccc(C(c2nnnn2C2CCCCC2)N(C)C2CCCCC2)cc1 (centres undefined),1,-3.22,0.9,-1.1,14.5
CC(=O)NCCNC(=O)CCNC(=O)c1ccc(Cl)cc1,0.9,0.0523,0.9,6.0,8.2
Cc1cc(C)nc(SCC(=O)c2ccc(O)cc2O)n1,1.3,0.0153,0.6,-33.3,43.9
COc1cc(C)c(Cl)c(C)c1S(=O)(=O)NCc1cccnc1,0.8,2.38,0.5,16.0,49.6
CN(C)c1ccc(NC(=O)CN2C(=O)CC(c3ccccc3)=Nc3ccccc32)cc1,0.3,0.398,0.9,72.2*,6.4
COc1ccc(CN(CCCN2CCOCC2)C(=O)Nc2cccc(Cl)c2)cc1OC,0,0.641,0.2,97.1*,80.0*
COCCOc1ccc(C(F)(F)F)cc1Nc1nc2ccccc2o1,0.6,-1.37,0.7,38.5,30.5
SMILES,CYP2C9 activ,Cav3 T inh,CYP2C19 activ,CYP2C9 inhib,CYP2C19 inhib
COCCn1nnnc1C(CC(C)C)N1CCN(C(=O)c2ccco2)CC1 (centres undefined),0.7,1.27,0.6,32.3,40.6
Cc1onc(-c2ccccc2Cl)c1C(=O)Nc1ccc(CN2CCCC2)cc1,0.5,1.47,0.5,49.3,49.0
COc1ccccc1N1CCN(C(=O)c2cc(-c3cccc(Cl)c3)on2)CC1,0.9,0.0444,0.9,8.6,7.5
O=S(=O)(c1ccc(N2CCCC2)cc1)C(F)(F)F,1.1,-1.06,1,-12.2,2.7
c1ccc(Cc2nnc3sc(C4COc5ccccc5O4)nn23)cc1 (centres undefined),.,-0.469,.,.,.
CCN(CC)c1ccc(/C=N/N2CCN(Cc3cccc4ccccc34)CC2)c(O)c1,0.9,0.523,1,6.0,-0.2
CC(C)CCNC(=O)C1CC(c2ccccc2C(F)(F)F)=NO1 (centres undefined),.,0.298,.,.,.
C=CCc1cccc2cc(C(=O)NC(C)(C)C)c(=O)oc12,0.4,0.153,0.4,55.3*,64.7*
Cc1cc(/C=N/NC(=O)c2cccs2)c(C)n1-c1ccccc1,0.8,-7.89*,1,18.4,2.5
COC(=O)[C@@](C)(O)C1(C(=O)SC(C)(C)C)CC1,.,0.572,.,.,.
CCOC(=O)C1=C(C)N(C)C(C)=C(C(=O)OCC)C1c1cccnc1,0.2,0.323,0.1,83.9*,86.6*
Cc1c(NC(=O)c2cc3nc(-c4ccc(Br)cc4)cc(C(F)(F)F)n3n2)c(=O)n(-c2ccccc2)n1C,.,-0.249,.,.,.
CC(=O)/C(=N/Nc1cccc(C)c1)N1CCOCC1,0.3,.,0.3,67.5*,66.6*
O=C(Nc1ccn(Cc2c(F)c(F)cc(F)c2F)n1)c1cccc(Cn2cc([N+](=O)[O-])cn2)c1,0.2,-2.41,0.3,81.5*,73.4*
Cc1ccc(C)c(NS(=O)(=O)c2cc(C(=O)NCCSC3CCCCC3)ccc2C)c1,0.2,-4.53*,0.4,79.1*,58.8*
CC(=O)NC(c1ccccc1)c1cccnc1 (centres undefined),1.1,0.0169,0.9,-7.8,13.4
CC(C)(Oc1ccc(Cl)cc1)C(=O)NC1CCSC1=O (centres undefined),.,0.217,.,.,.
Fc1cc2nc(-c3ccncc3)[nH]c2cc1F,0.5,.,0.4,47.4,64.2*
O=C1C2CC=CCC2C(=O)N1Cc1ccccc1 (centres undefined),.,-0.00918,.,.,.
OC12CCCCC1C(c1ccc3c(c1)OCO3)N(Cc1ccc(F)cc1)CC2 (centres undefined),0.5,-5.87*,0.3,45.4,72.0*
Cc1cc2cc(CCNC(=O)c3c(-c4ccccc4Cl)noc3C)c(=O)[nH]c2cc1C,0.5,-3.72*,0.9,47.0,13.3
CCn1cc(C(=O)N2CC(C)CC(C)C2)c(=O)c2cc(S(=O)(=O)N3CCOCC3)ccc21 (centres undefined),0.9,0.577,1,5.0,4.2
CCc1cccc2c(C(=O)COC(=O)c3nn(C)c(=O)c4ccccc34)c[nH]c12,0.1,.,0.1,87.5*,94.4*
O=c1oc2c(CN3CCOCC3)c(O)c(Cl)cc2c2c1CCCC2,0.8,1.02,0.8,22.8,16.0
O=C(NCC1CCCO1)c1ccccc1NC(=O)c1cccc2ccccc12 (centres undefined),0.6,0.382,1,42.4,2.8
CC(C)OC(=O)c1ccc(NC(=O)c2ccco2)cc1,0.5,1.01,0.4,45.3,56.8*
CN1c2ccccc2C(O)=C(C(=S)Nc2ccc(F)c(Cl)c2)S1(=O)=O,0,-10.8*,1.1,95.7*,-5.8
O=C(NCc1ccccc1)c1noc2c1CCCC2,1.1,0.754,1,-5.4,1.7
CCc1cccc2c(C(=O)Cn3nnc(-c4ccc(OC)c(OC)c4)n3)c[nH]c12,0.4,.,0.3,62.2*,71.3*
COc1cccc(-n2nc(-c3ccnn3-c3ccccc3)c(=O)n(C)c2=O)c1,0.6,1.94,0.4,38.7,61.7*
